rCAG binder: molecules binding r(CAG) RNA repeats; r(CAG) RNA repeat, TO-PRO-1 dye displacement fluorescence; inhibition, % at 3 µM; 370,000 compounds, 1.3% hits;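 active = inhibition above the plate cutoff, the mean of all test compounds on that plate plus 3 SD, cut at about 35% in these data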;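 note: higher means more dye released from RNA so lower well fluorescence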
bovine MsrA act: activates bovine MsrA enzyme; purified bovine MsrA, absorbance read-out; activation, % at 10.6 µM; 360,000 compounds, 0.3% hits; AID 602163; in the data active = activation above about 7.5%
NadD block: blocks S. aureus nicotinate mononucleotide adenylyltransferase; purified NadD enzyme, colorimetric absorbance read-out; inhibition, % at 20 µM; 360,000 compounds, 0.78% hits; AID 602399; in the data active = inhibition above about 26%
DSG3 Ab inh: human desmoglein-3 autoantibody binding inhibition; P32926; DSG3-coupled beads, scFv-anti-DSG3-GFP binding, flow cytometry; hits give low values; binding (percent of control), % at 10 µM; 310,000 compounds, 0.48% hits; AID 588358;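 active = binding more than 3 SD below its plate's average and above zero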;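 note: hits lower antibody fragment binding to DSG3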
DAGLB inhibitor: diacylglycerol lipase beta (human) inhibition | Q8NCG7 | HEK293T DAGLB membrane lysate, EnzChek fluorogenic substrate | inhibition, % at 5.17 µM | 340,000 compounds, 0.059% hits | AID 504411; in the data active = inhibition above about 34%
Target sequence (Q8NCG7 whole entry, looked up): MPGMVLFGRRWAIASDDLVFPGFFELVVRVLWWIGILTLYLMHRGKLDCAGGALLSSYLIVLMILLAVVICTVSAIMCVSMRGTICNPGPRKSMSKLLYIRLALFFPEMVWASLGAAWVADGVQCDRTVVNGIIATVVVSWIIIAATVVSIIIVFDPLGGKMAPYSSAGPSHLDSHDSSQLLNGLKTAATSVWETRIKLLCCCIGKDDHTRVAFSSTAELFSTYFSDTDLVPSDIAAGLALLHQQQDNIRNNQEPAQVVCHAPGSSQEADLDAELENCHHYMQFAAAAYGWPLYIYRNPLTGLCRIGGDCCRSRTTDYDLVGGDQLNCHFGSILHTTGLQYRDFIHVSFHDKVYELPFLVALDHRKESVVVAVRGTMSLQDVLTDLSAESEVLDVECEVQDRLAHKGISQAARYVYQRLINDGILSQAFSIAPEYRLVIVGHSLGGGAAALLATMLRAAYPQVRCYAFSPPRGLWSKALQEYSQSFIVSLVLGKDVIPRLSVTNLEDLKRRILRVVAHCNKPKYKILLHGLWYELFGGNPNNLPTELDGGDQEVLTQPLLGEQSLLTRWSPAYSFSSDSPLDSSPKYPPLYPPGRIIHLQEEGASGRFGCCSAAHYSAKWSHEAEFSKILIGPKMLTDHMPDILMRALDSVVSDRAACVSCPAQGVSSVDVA
MsrA inhibitor: bovine MsrA inhibition. purified bovine MsrA, absorbance read-out. inhibition, % at 15.5 µM. 360,000 compounds, 0.75% hits. AID 651718; in the data active = inhibition above about 4.5%
NadD inh conf: NadD (S. aureus) inhibition, single concentration confirmation; shares compounds with NadD block; purified S. aureus NadD, colorimetric enzyme assay; inhibition, % at 20 µM; 2,000 compounds, 13% hits; in the data active = inhibition mostly above about 42%, no sharp cut-off; inactive = mostly below about 42%
rCAG binder conf: r(CAG) RNA repeat binding, confirmation. shares compounds with rCAG binder. TO-PRO-1 dye displacement fluorescence. inhibition, % at 3 µM. 4,300 compounds, 70% hits. AID 652065;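 active = inhibition above a per-plate cutoff, the mean inhibition of sample wells plus 3 SD, cut at about 35% in these data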;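 note: loss of TO-PRO-1 fluorescence as compound displaces dye from 1x1 AA loop RNA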
DNA CAG counter: DNA CAG dye complex inhibition counter-screen | shares compounds with rCAG binder | d(CAG) DNA oligo TO-PRO-1 dye displacement, fluorescence | inhibition, % at 3 µM | 4,300 compounds, 94% hits;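 active = inhibition above its plate's cutoff, the mean test-well inhibition plus 3 SD, cut at about 4.8% in these data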;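 note: hits displace the dye from DNA and so lower well fluorescence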
Hits are given with their value. Shown are actives, neighbours in structure and some others; about 3.2% of the full set was active somewhere.

What do the screens show for `O=C(Nc1ccc(S(=O)(=O)Nc2nccs2)cc1)c1cc(-c2ccccc2)nc2ccccc12`?
rCAG binder: 74; bovine MsrA act: inactive; NadD block: 46; DSG3 Ab inh: inactive; DAGLB inhibitor: inactive; MsrA inhibitor: inactive; NadD inh conf: 50; rCAG binder conf: 76; DNA CAG counter: 38

How did CCN(CC)C(=O)CC[C@H]1CC[C@]2(CCCN(Cc3ccccc3)C2)O1 do in these assays?
rCAG binder: inactive

What do the screens show for `O=C(NCc1ccccc1Br)c1cccc2c1C(=O)c1ccc(-c3ccc(OC(F)(F)F)cc3)cc1S2(=O)=O`?
bovine MsrA act: inactive; NadD block: inactive; DSG3 Ab inh: inactive; DAGLB inhibitor: inactive

What do the screens show for `O=C(NNC(=O)c1cc2cc(Br)ccc2oc1=O)c1ccc(O)cc1O`?
rCAG binder: 55; bovine MsrA act: inactive; NadD block: 29; DSG3 Ab inh: inactive; DAGLB inhibitor: inactive; MsrA inhibitor: inactive; NadD inh conf: 58; rCAG binder conf: inactive; DNA CAG counter: 5.3

How did Cn1cccc1C(=O)N1CCN(S(=O)(=O)c2cccs2)CC1 do in these assays?
rCAG binder: inactive

How did COCCn1c(C)cc(C(=O)CSc2ccc3ccccc3n2)c1C do in these assays?
rCAG binder: inactive; bovine MsrA act: inactive; NadD block: inactive; DSG3 Ab inh: inactive; DAGLB inhibitor: inactive; MsrA inhibitor: inactive

Results for Nc1ncnc2oc(-c3ccco3)c(-c3ccco3)c12 ?
rCAG binder: 68; bovine MsrA act: inactive; NadD block: 54; DSG3 Ab inh: 52; DAGLB inhibitor: inactive; MsrA inhibitor: inactive; NadD inh conf: inactive; rCAG binder conf: inactive; DNA CAG counter: 16

Results for O=C(CSc1nnc(-c2cccc(S(=O)(=O)N3CCCC3)c2)n1-c1ccccc1)Nc1ccc(C(=O)O)cc1 ?
rCAG binder: inactive; bovine MsrA act: inactive; NadD block: inactive; DSG3 Ab inh: inactive; DAGLB inhibitor: inactive; MsrA inhibitor: inactive

How did O=C1[C@@H]2CSCCS(=O)(=O)N2C(=O)N1C1CCCCC1 do in these assays?
rCAG binder: inactive; MsrA inhibitor: inactive

How did CCNc1ccc(Br)cc(C(=O)/C=C/c2ccc(Cl)cc2Cl)c1=O do in these assays?
rCAG binder: 45; bovine MsrA act: inactive; NadD block: 39; DSG3 Ab inh: inactive; DAGLB inhibitor: inactive; MsrA inhibitor: inactive; NadD inh conf: inactive; rCAG binder conf: 48; DNA CAG counter: 21

How did Cc1csc(C(=O)O)c1NC(=O)c1ccc(F)cc1 do in these assays?
rCAG binder: inactive; bovine MsrA act: inactive; NadD block: inactive; DSG3 Ab inh: inactive; DAGLB inhibitor: inactive; MsrA inhibitor: inactive

How did Cc1ccc([N+](=O)[O-])cc1-c1ccc(/C=C(\C#N)c2[nH]nc(N)c2C#N)o1 do in these assays?
rCAG binder: 84; bovine MsrA act: inactive; NadD block: 28; DSG3 Ab inh: 86; DAGLB inhibitor: inactive; MsrA inhibitor: inactive; NadD inh conf: inactive; rCAG binder conf: 63; DNA CAG counter: 47

What do the screens show for `Cc1cc(-c2n[nH]c(=S)n2/N=C/c2ccccc2[N+](=O)[O-])n[nH]1`?
rCAG binder: inactive; bovine MsrA act: inactive; NadD block: inactive; DSG3 Ab inh: inactive; DAGLB inhibitor: inactive; MsrA inhibitor: inactive

Results for CC1(CO)CCCC1NCCNC1CCCC1(C)CO (stereo not drawn) ?
bovine MsrA act: inactive; NadD block: inactive

What do the screens show for `Cc1cc2nc(-c3cccc(Br)c3)c(Cc3cccc(Cl)c3)n2c(C)c1Br`?
rCAG binder: 40; bovine MsrA act: inactive; NadD block: 35; MsrA inhibitor: inactive; NadD inh conf: inactive; rCAG binder conf: inactive; DNA CAG counter: 5.9

What do the screens show for `COc1ccccc1N1CCN(S(=O)(=O)c2ccc3c(c2)CCC(=O)N3)CC1`?
rCAG binder: inactive

What do the screens show for `Cc1ccc(NS(=O)(=O)c2cc([N+](=O)[O-])ccc2NNC(=S)Nc2cc(C)ccc2C)c(C)c1`?
rCAG binder: 50; bovine MsrA act: inactive; NadD block: 47; DSG3 Ab inh: inactive; DAGLB inhibitor: inactive; MsrA inhibitor: inactive; NadD inh conf: inactive; rCAG binder conf: 84; DNA CAG counter: 44

How did Cc1cccc(NS(=O)(=O)c2ccc3[nH]c(=O)cc(C(=O)OC(C)C(=O)Nc4ccc([N+](=O)[O-])cc4)c3c2)c1 (stereo not drawn) do in these assays?
rCAG binder: 46; bovine MsrA act: inactive; NadD block: 43; DSG3 Ab inh: inactive; DAGLB inhibitor: inactive; MsrA inhibitor: inactive; NadD inh conf: inactive; rCAG binder conf: 36; DNA CAG counter: 17

How did CCOC(=O)C1=C(C)N(C[C@@H]2CC[C@@H](Cc3ccc(-c4ccccc4)cc3)O2)C(=O)NC1c1ccc(SCc2ccco2)c([N+](=O)[O-])c1 (stereo partly drawn) do in these assays?
rCAG binder: 49; bovine MsrA act: inactive; NadD block: 59; DSG3 Ab inh: inactive; DAGLB inhibitor: inactive; MsrA inhibitor: inactive; NadD inh conf: inactive; rCAG binder conf: 36; DNA CAG counter: 19

How did O=C(C[C@@H]1CC[C@H](NC(=O)Nc2ccc(F)cc2)[C@@H](CO)O1)NCc1cccc(F)c1 do in these assays?
rCAG binder: inactive; MsrA inhibitor: inactive

Results for CCOC(=O)N1CCC2(CC1)C(C#N)=C(N)Oc1n[nH]c(C)c12 ?
rCAG binder: inactive; bovine MsrA act: inactive; NadD block: inactive; DSG3 Ab inh: inactive; DAGLB inhibitor: inactive; MsrA inhibitor: inactive

How did COc1ccc(C(=O)/C=C/c2ccc(OCc3ccccc3)cc2)cc1CSCC(=O)O do in these assays?
rCAG binder: 57; bovine MsrA act: inactive; NadD block: 26; DSG3 Ab inh: inactive; DAGLB inhibitor: inactive; MsrA inhibitor: inactive; NadD inh conf: inactive; rCAG binder conf: 78; DNA CAG counter: 36

Results for Cc1ccc([C@H]2N[C@]3(CCCN(Cc4ccc(C(F)(F)F)cc4)C3=O)[C@H]3C(=O)N(C)C(=O)[C@@H]23)cc1 ?
rCAG binder: inactive; bovine MsrA act: inactive; NadD block: inactive; DAGLB inhibitor: inactive; MsrA inhibitor: inactive

Results for Cc1cc(C)cc(C(=O)OCCN2CCN(C3CN(Cc4cn(Cc5ccccc5F)nn4)S(=O)(=O)C3)CC2)c1 (stereo not drawn) ?
rCAG binder: inactive
